This note sets out measurements from PubChem BioAssay (EPA / NIEHS).

Structures are written as SMILES. The source made the active and inactive calls. The calls were made as follows: active = hit-call score of the fitted dose curve at least 0.9, where 1 is the maximum; inactive = score below 0.9.

Assay [1] can be described thus: BSK_hDFCGF_SRB: Viability Assessment in the BioMAP Diversity Plus: hDFCGF Assay (AID 2283061).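 Also: cells exposed to compound for 24 h before the read.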 The conditions noted are these: primary human foreskin fibroblasts. In outline:
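Human foreskin primary fibroblasts were treated with compound and assessed 24 h after dosing. Total protein was measured by sulforhodamine B staining (0.1% SRB after 10% TCA fixation, 560 nm read) as a cytotoxicity marker, with bidirectional fitting against DMSO baseline.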

Read-out in assay [2]: TIMP metallopeptidase inhibitor 1 (TIMP1), TIMP1 (gene 7076)
The assay is described as follows: BSK_hDFCGF_TIMP1: BioMAP Diversity Plus: hDFCGF Assay for TIMP metallopeptidase inhibitor 1 (TIMP1) Biomarker Activity (AID 2283062). The conditions noted are these: primary human foreskin fibroblasts; actives raise or lower the signal. In a few lines: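 Primary human foreskin fibroblasts in the hDFCGF system were dosed with compound for 24 h, then TIMP-1 was measured by ELISA. Activity was fitted bidirectionally relative to DMSO control; parallel SRB staining assessed cytotoxicity.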

Read-out in assay [3]: Monokine induced gamma interferon (MIG), CXCL9 (gene 4283)
The assay is described as follows: BSK_hDFCGF_MIG: BioMAP Diversity Plus: hDFCGF Assay for Monokine induced gamma interferon (MIG) Biomarker Activity (AID 2283063). The conditions noted are these: primary human foreskin fibroblasts; actives raise or lower the signal. In outline:
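ELISA read-out of MIG from primary human dermal fibroblasts 24 h post-dosing. Gain or loss of signal fitted bidirectionally, DMSO as baseline.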

Read-out in assay [4]: Matrix Metallopeptidase 1 (MMP1), MMP1 (gene 4312)
The assay is described as follows: BSK_hDFCGF_MMP1: BioMAP Diversity Plus: hDFCGF Assay for Matrix Metallopeptidase 1 (MMP1) Biomarker Activity (AID 2283064). The conditions noted are these: primary human foreskin fibroblasts; actives raise or lower the signal. In a few lines:
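hDFCGF primary fibroblasts (human foreskin); chemical added; 24 h; MMP1 by ELISA; bidirectional fit vs DMSO.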

Read-out in assay [5]: Plasminogen activator inhibitor-1 (PAI1), SERPINE1 (gene 5054)
The assay is described as follows: BSK_hDFCGF_PAI1: BioMAP Diversity Plus: hDFCGF Assay for Plasminogen activator inhibitor-1 (PAI1) Biomarker Activity (AID 2283066). The settings on record: primary human foreskin fibroblasts; actives raise or lower the signal. In outline:
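Primary dermal fibroblasts (human foreskin), hDFCGF system; compound 24 h; PAI-1 by ELISA; bidirectional fit vs DMSO control.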

Read-out in assay [6]: Intercellular Adhesion Molecule 1 (ICAM1), ICAM1 (gene 3383)
Kind of assay: BSK_KF3CT_ICAM1: BioMAP Diversity Plus: KF3CT Assay for Intercellular Adhesion Molecule 1 (ICAM1) Biomarker Activity (AID 2283067). The settings on record: primary human keratinocytes with fibroblasts; actives raise or lower the signal. In a few lines:
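Human keratinocyte plus foreskin fibroblast primary co-culture was exposed to chemical for 24 h. ICAM-1 was then quantified by ELISA, and the data were fit bidirectionally against DMSO as the negative control and baseline.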

Read-out in assay [7]: Interferon-gamma inducible Protein 10 (IP10), CXCL10 (gene 3627)
The assay is described as follows: BSK_KF3CT_IP10: BioMAP Diversity Plus: KF3CT Assay for Interferon-gamma inducible Protein 10 (IP10) Biomarker Activity (AID 2283068). The conditions noted are these: primary human keratinocytes with fibroblasts; actives raise or lower the signal. In outline:
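Human keratinocyte plus foreskin fibroblast primary co-culture exposed to test chemical for 24 h; IP-10 measured by ELISA. Concentration-response fitted bidirectionally against DMSO control as baseline.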

Assay [8] is described as follows: BSK_KF3CT_SRB: Viability Assessment in the BioMAP Diversity Plus: KF3CT Assay (AID 2283069).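 Also: fitted for both signal gain and loss against DMSO baseline.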 The conditions noted are these: primary human keratinocytes with fibroblasts. In a few lines:
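Keratinocytes co-cultured with foreskin fibroblasts (human primary); chemical added, 24 h; fix 10% TCA, stain 0.1% SRB, A560. Bidirectional fit vs DMSO.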

Read-out in assay [9]: Interleukin-1 alpha (IL1a), IL1A (gene 3552)
Kind of assay: BSK_KF3CT_IL1a: BioMAP Diversity Plus: KF3CT Assay for Interleukin-1 alpha (IL1a) Biomarker Activity (AID 2283070). The conditions noted are these: primary human keratinocytes with fibroblasts; actives raise or lower the signal. In outline: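 Chemicals were dosed onto co-cultured human keratinocytes and foreskin fibroblasts, IL-1a was quantified by ELISA at 24 h, and activity was fitted in both directions relative to DMSO controls.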

Read-out in assay [10]: TIMP metallopeptidase inhibitor 2 (TIMP2), TIMP2 (gene 7077)
The assay is described as follows: BSK_KF3CT_TIMP2: BioMAP Diversity Plus: KF3CT Assay for TIMP metallopeptidase inhibitor 2 (TIMP2) Biomarker Activity (AID 2283071). The settings on record: primary human keratinocytes with fibroblasts; actives raise or lower the signal. In a few lines:
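Cells: human keratinocytes co-cultured with foreskin fibroblasts. Treat with chemical, 24 h. Measure TIMP-2 by ELISA; fit curves bidirectionally vs DMSO baseline.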

Read-out in assay [11]: Transforming growth factor beta 1 (TGFb1), TGFB1 (gene 7040)
Kind of assay: BSK_KF3CT_TGFb1: BioMAP Diversity Plus: KF3CT Assay for Transforming growth factor beta 1 (TGFb1) Biomarker Activity (AID 2283072). The conditions noted are these: primary human keratinocytes with fibroblasts; actives raise or lower the signal. In a few lines:
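Primary human skin cells (keratinocytes, foreskin fibroblasts) were co-cultured, exposed to test chemical and sampled at 24 h. TGF-b1 levels were measured by ELISA and fitted bidirectionally relative to DMSO.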

Read-out in assay [12]: C-C motif chemokine 2 (Homo sapiens) (UniProt P13500)
Kind of assay: BSK_KF3CT_MCP1: BioMAP Diversity Plus: KF3CT Assay for Monocyte Chemoattractant Protein 1 (MCP1/CCL2) Biomarker Activity (AID 2283073). The settings on record: primary human keratinocytes with fibroblasts; actives raise or lower the signal. In outline: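 Human keratinocyte plus foreskin fibroblast primary co-culture exposed to chemical for 24 h. MCP-1 levels measured by ELISA. Bidirectional curve fitting relative to DMSO negative control as baseline.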

Read-out in assay [13]: Matrix Metallopeptidase 9 (MMP9), MMP9 (gene 4318)
The assay is described as follows: BSK_KF3CT_MMP9: BioMAP Diversity Plus: KF3CT Assay for Matrix Metallopeptidase 9 (MMP9) Biomarker Activity (AID 2283074).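 As to AC50: MMP9 protein level quantified by ELISA in the co-culture.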 The settings on record: primary human keratinocytes with fibroblasts; actives raise or lower the signal. In a few lines:
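Human keratinocyte/foreskin fibroblast co-culture; compound added; 24 h; MMP-9 by ELISA; bidirectional fit vs DMSO baseline.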

Read-out in assay [14]: urokinase plasminogen activator (uPA), PLAU (gene 5328)
The assay is described as follows: BSK_KF3CT_uPA: BioMAP Diversity Plus: KF3CT Assay for urokinase plasminogen activator (uPA) Biomarker Activity (AID 2283075). The conditions noted are these: primary human keratinocytes with fibroblasts; actives raise or lower the signal. In outline: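 ELISA readout of uPA, analyzed for signal gain or loss relative to DMSO, from a human primary keratinocyte–foreskin fibroblast co-culture measured 24 h after chemical treatment.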

Read-out in a further assay: CD40, CD40 (gene 958)
The assay is described as follows: BSK_LPS_CD40: BioMAP Diversity Plus: LPS Assay for CD40 Biomarker Activity (AID 2283076). The conditions noted are these: primary human HUVEC with PBMC; actives raise or lower the signal. In outline:
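Primary human umbilical vein endothelial cells co-cultured with peripheral blood mononuclear cells, LPS-stimulated, were dosed with chemical and read 24 h later. CD40 levels were measured by ELISA and fitted bidirectionally against DMSO as negative control and baseline.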

Read-out in assay [15]: E-selectin (Homo sapiens) (UniProt P16581)
Kind of assay: BSK_LPS_Eselectin: BioMAP Diversity Plus: LPS Assay for Eselectin Biomarker Activity (AID 2283077). The settings on record: primary human HUVEC with PBMC; actives raise or lower the signal. In a few lines: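 Human umbilical vein endothelial cells co-cultured with peripheral blood mononuclear cells under LPS stimulation; E-selectin measured by ELISA 24 h after chemical dosing. Activity fitted bidirectionally against DMSO as negative control and baseline.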

Read-out in assay [16]: Interleukin-8 (IL8), CXCL8 (gene 3576)
The assay is described as follows: BSK_LPS_IL8: BioMAP Diversity Plus: LPS Assay for Interleukin-8 (IL8) Biomarker Activity (AID 2283078). The conditions noted are these: primary human HUVEC with PBMC; actives raise or lower the signal. In a few lines:
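Human umbilical vein endothelial cells co-cultured with PBMC were stimulated with LPS; IL-8 levels were measured by ELISA 24 h after chemical dosing. Activity was fitted bidirectionally against DMSO as negative control and baseline.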

Assay [17] can be described thus: BSK_LPS_SRB: Viability Assessment in the BioMAP Diversity Plus: LPS Assay (AID 2283079).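 Also: total protein by sulforhodamine B absorbance as a cytotoxicity measure; measured one day after compound addition; fitted in both directions against DMSO so loss or gain of signal counts.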 The settings on record: primary human HUVEC with PBMC. In a few lines:
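Human umbilical vein endothelial cells co-cultured with PBMC (LPS system) were dosed for 24 h. Total protein was stained with 0.1% sulforhodamine B after 10% TCA fixation, read at 560 nm, and fitted bidirectionally against DMSO baseline.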

Read-out in assay [18]: Interleukin-1 alpha (IL1a), IL1A (gene 3552)
Kind of assay: BSK_LPS_IL1a: BioMAP Diversity Plus: LPS Assay for Interleukin-1 alpha (IL1a) Biomarker Activity (AID 2283080). The settings on record: primary human HUVEC with PBMC; actives raise or lower the signal. In outline: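 Human umbilical vein endothelial cells co-cultured with peripheral blood mononuclear cells were LPS-stimulated and exposed to test chemicals for 24 h. IL-1 alpha was quantified by ELISA, with bidirectional curve fitting against DMSO as the negative control and baseline.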

Chain of E-selectin (Homo sapiens) (P16581 whole entry, looked up): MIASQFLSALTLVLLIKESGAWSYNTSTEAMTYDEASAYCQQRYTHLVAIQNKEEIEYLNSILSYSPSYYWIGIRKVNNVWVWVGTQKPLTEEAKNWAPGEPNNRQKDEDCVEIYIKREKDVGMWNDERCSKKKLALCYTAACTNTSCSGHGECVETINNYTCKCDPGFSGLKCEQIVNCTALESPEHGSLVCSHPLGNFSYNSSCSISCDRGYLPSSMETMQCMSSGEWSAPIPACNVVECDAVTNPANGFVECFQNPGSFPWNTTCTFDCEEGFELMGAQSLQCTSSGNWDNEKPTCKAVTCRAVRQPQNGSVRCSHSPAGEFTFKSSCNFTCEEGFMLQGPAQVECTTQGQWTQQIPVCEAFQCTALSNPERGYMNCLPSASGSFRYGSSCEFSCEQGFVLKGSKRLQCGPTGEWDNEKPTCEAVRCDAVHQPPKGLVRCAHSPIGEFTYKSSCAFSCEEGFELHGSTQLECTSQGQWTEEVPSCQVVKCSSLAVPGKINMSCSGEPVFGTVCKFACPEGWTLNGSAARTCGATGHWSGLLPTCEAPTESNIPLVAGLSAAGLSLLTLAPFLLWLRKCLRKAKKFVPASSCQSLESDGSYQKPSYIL

For the compound `CO/C=C(/C(=O)OC)c1ccccc1COc1cccc(C(F)(F)F)n1`, the concentration at half-maximal activity (AC50) in assay [1] was 10.7 µM (active); in [4], 6.92 µM (active); in [5] it was 11.1 µM (active); in [11], 5.13 µM (active); in assay [13] it was 12.7 µM (active); with CD40, CD40 (gene 958), 18.3 µM (active). Moreover, the concentration at half-maximal activity (AC50) in assay [15] was 7.16 µM (active); in assay [16] it was 3.06 µM (active); in assay [17], 10.6 µM (active). For the same compound, the result in assay [2], in assay [3], in assay [6], in assay [7], in assay [8] and in assay [9] was inactive. Also, the outcome in [10], in [12], in [14] and in assay [18] was inactive.
Consider `CCCCCCCCOC(=O)c1ccccc1C(=O)OCCCCCCCC`, for which the result in [1], in assay [2], in [3], in [4], in assay [5] and in assay [6] was inactive. For the same compound, the result in assay [7], in assay [8], in assay [9], in [10], in [11] and in assay [13] was inactive. The outcome in assay [14] was “inactive”; with CD40, CD40 (gene 958), “inactive”; in assay [15] it was “inactive”; in [16], “inactive”; in [17], “inactive”; in assay [18] it was “inactive”.
As for `Clc1ccc(C(c2ccccc2Cl)C(Cl)(Cl)Cl)cc1` (stereo not given), the half-maximal activity concentration (AC50) in assay [1] is 6.8 µM (active); in [2], 9.41 µM (active); in [3], 18.5 µM (active); in [4], 9.47 µM (active); in assay [5], 5.83 µM (active); in [6], 22.8 µM (active). For the same compound, the AC50 is 10 µM (active) in [7]; 21.1 µM (active) in assay [8]; 18.4 µM (active) in assay [9]; 19 µM (active) in assay [10]; 19.1 µM (active) in assay [11]; 10.7 µM (active) in assay [12]. Besides, the concentration at half-maximal activity (AC50) in assay [13] is 8.05 µM (active); in assay [14], 21.6 µM (active); in the assay with CD40, CD40 (gene 958), 19.4 µM (active); in [16] it was 21.9 µM (active); in assay [17], 19.2 µM (active); in assay [18], 20.8 µM (active).
With `COc1ccc(O)c(C(C)(C)C)c1`, the outcome in [1], in [2], in assay [3], in assay [4], in assay [5] and in assay [6] was inactive. In addition, the result in [7], in [8], in assay [9], in assay [10], in assay [11] and in [13] was inactive. For the same compound, the outcome in assay [14] was “inactive”; in the assay with CD40, CD40 (gene 958), “inactive”; in assay [15], “inactive”; in assay [16], “inactive”; in assay [17], “inactive”; in assay [18], “inactive”.
With `CCC(C)(CC)c1cc(NC(=O)c2c(OC)cccc2OC)on1`, the outcome in assay [1], in [2], in assay [3], in [4], in [5] and in assay [6] was inactive. For the same compound, the outcome in assay [7], in assay [8], in assay [9], in assay [10], in assay [11] and in assay [12] was inactive. In addition, the outcome in [13] is “inactive”; in [14], “inactive”; with CD40, CD40 (gene 958), “inactive”; in assay [15] it was “inactive”; in assay [16], “inactive”; in assay [17], “inactive”. Also, the result in assay [18] was inactive.
For `CCNc1nc(NC(C)C)nc(SC)n1`, the outcome in [1], in assay [2], in [3], in assay [4], in assay [5] and in assay [6] was inactive. Moreover, the outcome in assay [7], in assay [8], in [9], in assay [10], in assay [11] and in assay [13] was inactive. The outcome is “inactive” in [14]; “inactive” with CD40, CD40 (gene 958); “inactive” in [15]; “inactive” in assay [16]; “inactive” in [17]; “inactive” in assay [18].
